Reference: PubChem BioAssay
Calls of active or inactive are those of the source.

Key:
[1] = system: Plasmodium falciparum Sir2 (PF13_0152, Sir2A); test: Plasmodium falciparum Sir2A binding compounds – biochemical, small-molecule microarray, 635 nm fluorescence, primary screen (AID 1098); conditions: fluorescence 635 nm, higher = more signal;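 note: score merges spot fluorescence intensity with its signal-to-noise ratio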
[2] = probe aDKK1 binding to arrayed compounds – biochemical, biotinylated probe, 635/667 nm fluorescence, primary screen (AID 1099); conditions: small-molecule microarray, higher = more signal;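 note: score merges 667nm spot fluorescence with signal to noise across triplicate slides; reference of the scale not given here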
[3] = probe aCHRDL2 binding to arrayed compounds – biochemical, biotinylated probe, 635/667 nm fluorescence, primary screen (AID 1100); conditions: small-molecule microarray, higher = more signal
[4] = change in splice reporter luminescence, either direction, cell-based, HEK293, spliceosome inhibition project, primary screen (AID 1101); conditions: HEK293 splicing luciferase reporter, 24 h, higher = more signal, called active from +8 up or from −8 down;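 note: HEK293 cells carrying a splicing-competent luciferase reporter gene; test concentration not given here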
[5] = target: Fibroblast growth factor 10 (Homo sapiens) (UniProt O15520); test: compounds binding fibroblast growth factor 10 – biochemical, small-molecule microarray, 635 nm fluorescence, primary screen (AID 1102); conditions: FGF10 binding, fluorescence 635 nm, higher = more signal
Sequence of Fibroblast growth factor 10 (Homo sapiens) (O15520 whole entry, looked up): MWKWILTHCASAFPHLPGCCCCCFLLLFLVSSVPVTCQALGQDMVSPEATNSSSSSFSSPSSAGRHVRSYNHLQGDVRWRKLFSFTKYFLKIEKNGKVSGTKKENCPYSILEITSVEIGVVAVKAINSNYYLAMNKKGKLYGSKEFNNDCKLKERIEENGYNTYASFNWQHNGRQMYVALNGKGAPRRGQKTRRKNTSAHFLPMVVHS

[6] = system: glycogen synthase kinase-3 (GSK3A per assay name; protocol says GSK3B); test: compounds binding glycogen synthase kinase-3 – biochemical, small-molecule microarray, 635 nm fluorescence, GSK3A, primary screen (AID 1103); conditions: fluorescence 635 nm, higher = more signal; note: the record names both GSK3A and GSK3B
[7] = target: Epidermal growth factor receptor (Homo sapiens) (UniProt P00533); test: compounds binding epidermal growth factor receptor – biochemical, small-molecule microarray, 635 nm fluorescence, primary screen (AID 1104); conditions: EGFR binding, higher = more signal;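 note: score merges 667 nm emission intensity with spot signal to noise over triplicate slides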
Sequence of Epidermal growth factor receptor (Homo sapiens) (P00533 whole entry, looked up): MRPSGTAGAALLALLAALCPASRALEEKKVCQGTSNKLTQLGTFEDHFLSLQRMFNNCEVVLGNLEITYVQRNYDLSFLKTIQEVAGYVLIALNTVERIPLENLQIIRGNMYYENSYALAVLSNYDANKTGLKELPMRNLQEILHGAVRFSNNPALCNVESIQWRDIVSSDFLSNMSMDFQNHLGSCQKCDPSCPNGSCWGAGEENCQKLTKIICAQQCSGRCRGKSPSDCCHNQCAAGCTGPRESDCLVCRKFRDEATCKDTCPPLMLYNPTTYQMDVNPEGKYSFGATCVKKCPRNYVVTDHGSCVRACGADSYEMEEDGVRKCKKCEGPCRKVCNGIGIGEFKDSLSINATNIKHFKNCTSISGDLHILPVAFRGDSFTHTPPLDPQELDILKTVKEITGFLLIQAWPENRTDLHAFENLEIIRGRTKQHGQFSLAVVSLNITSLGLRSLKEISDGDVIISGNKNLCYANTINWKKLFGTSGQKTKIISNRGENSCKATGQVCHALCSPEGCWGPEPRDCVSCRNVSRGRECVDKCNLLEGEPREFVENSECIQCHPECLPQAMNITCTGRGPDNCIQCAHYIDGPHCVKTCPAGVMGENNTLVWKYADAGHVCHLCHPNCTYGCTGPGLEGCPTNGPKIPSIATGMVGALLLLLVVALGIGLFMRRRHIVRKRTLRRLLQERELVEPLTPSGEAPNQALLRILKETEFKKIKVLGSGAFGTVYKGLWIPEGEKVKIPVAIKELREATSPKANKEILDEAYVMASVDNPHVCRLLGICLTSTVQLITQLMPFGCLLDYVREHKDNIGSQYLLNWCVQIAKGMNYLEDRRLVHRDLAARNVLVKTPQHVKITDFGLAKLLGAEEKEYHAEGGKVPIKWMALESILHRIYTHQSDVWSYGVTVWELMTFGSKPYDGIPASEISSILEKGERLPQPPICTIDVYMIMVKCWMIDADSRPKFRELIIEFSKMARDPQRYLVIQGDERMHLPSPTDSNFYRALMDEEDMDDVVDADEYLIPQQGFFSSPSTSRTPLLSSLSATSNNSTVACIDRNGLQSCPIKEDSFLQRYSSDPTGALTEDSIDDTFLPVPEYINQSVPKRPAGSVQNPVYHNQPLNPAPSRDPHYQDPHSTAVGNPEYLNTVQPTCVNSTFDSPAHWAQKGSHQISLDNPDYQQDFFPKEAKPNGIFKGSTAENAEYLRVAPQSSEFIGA

[8] = target: Follistatin-related protein 3 (Homo sapiens) (UniProt O95633); test: compounds binding follistatin-related protein 3 – biochemical, small-molecule microarray, 635 nm fluorescence, primary screen (AID 1105); conditions: FSTL3 binding, higher = more signal;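 note: score merges emission near 667 nm and signal to noise per printed spot across three slides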
Sequence of Follistatin-related protein 3 (Homo sapiens) (O95633 whole entry, looked up): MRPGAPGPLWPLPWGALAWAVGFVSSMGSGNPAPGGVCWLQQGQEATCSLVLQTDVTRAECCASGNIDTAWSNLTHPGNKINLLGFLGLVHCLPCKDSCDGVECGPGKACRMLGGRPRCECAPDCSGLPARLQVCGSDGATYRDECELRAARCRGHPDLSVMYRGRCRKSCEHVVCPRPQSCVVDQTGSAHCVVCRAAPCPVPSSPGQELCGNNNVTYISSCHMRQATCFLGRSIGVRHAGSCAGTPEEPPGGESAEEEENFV

[9] = target: Dickkopf-related protein 1 (Homo sapiens) (UniProt O94907); test: small molecules binding DKK1 protein – biochemical, small-molecule microarray, 635 nm fluorescence scan, primary screen (AID 1106); conditions: higher = more signal;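 note: score merges emission near 667 nm with signal to noise over three replicate slides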
Sequence of Dickkopf-related protein 1 (Homo sapiens) (O94907 whole entry, looked up): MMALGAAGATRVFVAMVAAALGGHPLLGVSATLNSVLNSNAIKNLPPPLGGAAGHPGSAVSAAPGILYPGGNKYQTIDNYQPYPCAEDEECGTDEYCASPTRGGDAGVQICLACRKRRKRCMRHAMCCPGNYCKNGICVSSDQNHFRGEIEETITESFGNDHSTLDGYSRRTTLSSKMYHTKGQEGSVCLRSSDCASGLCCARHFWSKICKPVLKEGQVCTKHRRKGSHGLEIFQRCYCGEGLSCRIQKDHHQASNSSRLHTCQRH

[10] = system: Inhibin beta A chain (activin A); test: small molecules binding activin A – biochemical, small-molecule microarray, 635 nm fluorescence scan, primary screen (AID 1107); conditions: INHBA, higher = more signal;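 note: mouse activin A protein probed at 4.33 µg/mL on printed slides; score merges bound-protein fluorescence near 667 nm with spot signal-to-noise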

SMILES	composite z-score [1]	composite z-score [2]	composite z-score [3]	z-score [4]	composite z-score [5]	composite z-score [6]	composite z-score [7]	composite z-score [8]	composite z-score [9]	composite z-score [10]
CC(C)[Si](C#C[Si](C(C)C)(C(C)C)C(C)C)(O[C@H](c1ccccc1)c1cn(Cc2ccccc2)nn1)C(C)C	0.144	-0.138	-0.465	0.501 (inactive)	0.279	0.654	0.392	0.628	0.405	0.218
CCCNC(=O)[C@@]1(C)c2ccccc2C(=O)N(c2ccc(C)cn2)[C@H]1c1ccc(CO)cc1	0.732	-0.103	0.649	0.756 (inactive)	-0.779	-0.158	-0.473	-0.223	-0.126	0.948
COC(=O)c1c(CC[C@@H](CO)NC(=O)N[C@@H](C)Cn2cc(-c3ccccn3)nn2)oc(C(C)=O)c1C(=O)OC	1.09	-0.18	-0.495	-1.89 (inactive)	0.563	0.0696	-0.344	0.454	0.28	0.284
[N-]=[N+]=Nc1ccccc1C[C@]1(C(=O)NCC(O)CO)COC(c2ccc(OCCCO)cc2)=N1 (stereo not given in full)	0.989	0.72	1.18	0.173 (inactive)	-0.582	-0.269	-0.603	-1.14	-0.975	1.16
COc1ccccc1CN1C(=O)c2ccccc2[C@](Cc2ccccc2I)(C(=O)O)[C@@H]1c1ccc(CO)cc1	1.19	0.552	0.485	-0.498 (inactive)	1.2	0.941	0.719	0.993	0.441	0.933
CC1CC/C=C\[C@H]2OC34C=CCN(C(C)C)C(=O)[C@H]3N(CCO)C(=O)[C@@H]4C2C(=O)O1 (stereo not given in full)	0.501	-0.163	0.701	0.459 (inactive)	-0.309	-0.979	-1.29	-1.28	-1.28	-0.372
CC(C)C(CO)N1C(=O)[C@@H]2C3C(=O)OCCC/C=C\[C@H]3OC23C=CCN(Cn2nnc4ccccc42)C(=O)[C@@H]13 (stereo not given in full)	0.192	-0.0842	0.543	0.323 (inactive)	-0.727	-0.2	-0.636	-0.359	-1.13	0.223
NC(=O)NCC#Cc1ccc2c(c1)[C@]1(C(=O)N2)[C@H](c2ccccc2OCCO)N2[C@H](c3ccccc3)[C@H](c3ccccc3)OC(=O)[C@H]2[C@@H]1C(=O)O	1.27	-0.103	0.435	-0.724 (inactive)	-0.0931	-0.397	-0.218	-0.085	-0.266	0.894
CCCC=C(CCC)[C@@H](NP(=O)(c1ccccc1)c1ccccc1)c1ccc(-c2ccccc2)cc1	0.517	0.719	0.581	-2.98 (inactive)	1.11	1.27	0.183	1.18	-0.0014	0.479
C=CCC(OC(C)=O)[C@@H]1[C@@H](N(Cc2ccc(-c3ccccc3)cc2)C(=O)c2ccc(-c3ccccc3)cc2)c2cc(OCCCO)ccc2N1C(=O)c1ccc2ccccc2c1 (stereo not given in full)	-0.519	-0.302	0.306	-1.22 (inactive)	-0.015	-0.0147	-0.175	0.453	0.0004	0.82
COc1ccc([Si](C)(C)[C@@H]2[C@@H](CCO)O[C@]3(C(=O)N(Cc4ccccc4)c4ccc(N5CCOC5=O)cc43)[C@H]2C)cc1	1.54	0.0274	-0.0546	-1.64 (inactive)	0.24	0.624	0.254	0.637	0.406	0.729
NCCCCCNC(=O)[C@@H]1C[C@@H]2C(=O)N[C@@H](CCCCN)C(=O)N2[C@@H]1c1ccc(O)cc1	1.57	0.899	0.713	0.498 (inactive)	1.41	1.34	1.13	1.43	1.81	1.32
CC(C)[Si]1(C(C)C)OCc2cc(-c3ccc(-c4ccc(Cl)c(Cl)c4)o3)nc(-c3ccccc3)c21	1.33	-0.0755	0.724	0.14 (inactive)	-1.08	-1.22	-1.84	-1.04	-1.32	1.05
O=C(O)[C@@H]1[C@@H]2C(=O)N(c3ccccc3)C(=O)[C@@H]2C[C@@H]1Sc1ccccc1	1.61	0.638	0.519	0.393 (inactive)	-0.694	-1.74	-0.498	-0.852	-1.19	0.656
C[N+](C)(C)CCCCCCNC(=O)[C@@H]1C[C@@H]2C(=O)N3CCC[C@H]3C(=O)N2[C@@H]1c1ccc(O)cc1	1.1	-0.0891	0.614	-0.546 (inactive)	1.37	1.2	1.23	1.46	1.25	0.578
CC(C)[Si](C#CCCCC#N)(O[C@H](c1ccccc1)c1cn(Cc2ccccc2)nn1)C(C)C	0.562	-0.17	-0.65	-1.08 (inactive)	1.01	1.15	0.494	1.21	0.869	0.105
CN(C)CCCCCCNC(=O)[C@@H]1C[C@@H]2C(=O)N3CCC[C@H]3C(=O)N2[C@@H]1c1cccc(OCCO)c1	1.35	-0.0718	0.481	0.134 (inactive)	0.92	1.33	1.11	1.49	1.81	0.749
CC[C@@H]1C=C(C(=O)O)[C@H](c2ccccc2)N1S(=O)(=O)c1ccc(C)cc1	1.69	0.748	0.853	0.0795 (inactive)	0.825	0.52	-0.482	0.0194	-0.294	0.941
O=C1NC(=O)C2C1C=CC(C(O)c1ccco1)N2Nc1ccc(Cl)cc1Cl (stereo not given)	0.029	0.549	0.609	0.545 (inactive)	-0.0176	0.109	-0.301	0.799	-0.0083	1.39
CCCCN1CC=CC23O[C@@H]4/C=C\CCC(C)OC(=O)C4[C@H]2C(=O)N(CCCO)[C@@H]3C1=O (stereo not given in full)	1.16	-0.235	0.662	0.239 (inactive)	-1.13	-0.496	-0.983	-1.04	-1.37	-0.372
COCCOC(=O)N1C(=O)[C@@]2(c3ccccc31)[C@H](C(=O)NC[C@H](O)c1ccccc1)[C@H]1C(=O)O[C@H](c3ccccc3)[C@H](c3ccccc3)N1[C@@H]2c1ccc(O)cc1	1.54	0.804	0.24	-0.118 (inactive)	1.42	1.32	1.01	1.44	0.827	-0.0795
CCCCCN1CC=CC23O[C@@H]4C=CCCOC(=O)C4[C@H]2C(=O)N(CCCCCCO)[C@@H]3C1=O (stereo not given in full)	0.788	-0.467	-0.272	2.61 (inactive)	0.0027	-0.284	-0.547	-1.01	-0.69	-0.206
CCN(CC)c1ccc(N2CC=CC34O[C@@H]5/C=C\CCCOC(=O)C5[C@H]3C(=O)N(C(C)CO)[C@@H]4C2=O)cc1 (stereo not given in full)	1.03	-0.213	-0.445	-0.0084 (inactive)	-0.184	-0.208	-0.243	-0.232	0.512	1.03
CC(C)=C1C(=O)C(c2ccccc2)=C2CN3C(=O)N(CCc4ccccc4)C(=O)[C@]3(Cc3ccc(C(F)(F)F)cc3)[C@H]21	1.04	1.18	1.3	0.0205 (inactive)	-0.649	-0.0628	-1.22	0.13	-1.7	0.877
COC(=O)[C@@]1(Cc2ccc(F)cc2)[C@H]2c3cc(C(=O)N(C)C)n(CCc4ccc(OC)c(Br)c4)c3C[C@H]2CN1C(=O)c1ccccc1	0.514	1.1	0.732	1.6 (inactive)	0.856	0.182	-0.086	0.145	-0.257	1.01
CCOC(=O)C1=C[C@@H](c2ccccc2)N(S(=O)(=O)c2ccc(C)cc2)[C@H]1c1ccc(OC)cc1	0.979	1.16	1.05	-0.71 (inactive)	0.957	0.938	0.561	0.652	0.0786	1.25
